# In the library only some 3.7% were active in any assay of this set; here they are far more common.
# HepG2 viability – qHTS for Inhibitors of TGF-b: Cytotox Counterscreen; 410,000 tested, 0.76% active; Potency, µM (titrated, usually from 46.1 µM), for the others: at the highest dose activity change, negative = cytotoxicity, usual class: cytotoxic; HepG2 CAGA-GFP viability, ATP luminescence, 18 h; also: potency is read from the fitted curve at half-maximal effect
#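 CellTiter-Glo luminescence gave cytotoxicity after 18 hours at 37 degrees C. The cells were HepG2 CAGA-GFP in 1% FBS DMEM, stimulated with 500 pg/mL TGF-beta after compound addition. %Activity was normalised to no-cell wells (complete cell-killing) and DMSO (no toxicity), and curves were fitted and classified.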
# GLP-1R inv ag – qHTS of GLP-1 Receptor Inverse Agonists (Inhibition Mode); HEK293 GLP-1R CRE-luciferase, luminescence, 24 h; GLP-1R form is constitutively active; 410,000 tested, 1.6% active; Potency, µM (series often up to 38.3 µM), for the others: top-dose activity change, negative = inhibition, actives largely listed as inhibitors; Glucagon-like peptide 1 receptor (Homo sapiens), P43220; also: potency is read from the fitted curve at half-maximal effect; % is scaled to controls: 0 for no effect and ±100 for the full control effect; nearly all actives have a fitted effect of over 55% in size
# Target sequence (P43220 whole entry, looked up): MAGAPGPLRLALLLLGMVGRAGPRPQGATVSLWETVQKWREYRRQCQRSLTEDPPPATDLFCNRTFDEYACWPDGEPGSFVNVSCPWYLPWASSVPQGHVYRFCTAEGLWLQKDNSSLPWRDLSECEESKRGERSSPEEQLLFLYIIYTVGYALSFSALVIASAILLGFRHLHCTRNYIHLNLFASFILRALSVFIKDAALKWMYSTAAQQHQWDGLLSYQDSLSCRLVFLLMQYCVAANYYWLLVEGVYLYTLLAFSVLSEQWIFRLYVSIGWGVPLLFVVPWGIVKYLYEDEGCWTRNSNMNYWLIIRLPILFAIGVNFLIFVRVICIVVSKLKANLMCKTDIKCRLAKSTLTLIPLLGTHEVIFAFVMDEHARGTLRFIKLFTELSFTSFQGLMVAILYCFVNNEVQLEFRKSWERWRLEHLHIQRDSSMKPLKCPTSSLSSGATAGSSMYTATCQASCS
#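 HEK293 cells stably co-expressing a cAMP-responsive luciferase reporter and constitutively active GLP-1R were seeded, incubated 12 h, then exposed to compounds for 24 h at 37 C. Luminescence was read 12 min after detection reagent; inverse agonists lower signal.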
# GLP-1R agonist – qHTS of GLP-1 Receptor Agonists. Potency, µM (top dose mostly 45.6 µM), inactives show at the top dose activation, most hits filed as activators. HEK293 GLP-1R CRE-luciferase, luminescence, 4-6 h; cells express a hypersensitive GLP-1R form. Glucagon-like peptide 1 receptor (Homo sapiens), P43220. 380,000 tested, 0.007% active; also: potency is read from the fitted curve at half-maximal effect; % of control where 0% means no effect
# S2 tox – Viability Counterscreen for Primary qHTS for Inhibitors of ATXN expression; S2 cells (HEK-293 line with an ATXN2-luciferase reporter) viability, CellTiter-Fluor protease fluorescence, 24 h; Potency, µM (top dose mostly 56.7 µM), most hits filed as cytotoxic; 400,000 tested, 0.49% active; AID 651635, 2014; also: potency is read from the fitted curve at half-maximal effect; nearly all actives have a fitted effect of over 40% in size
# ATXN2 expr inh – Primary qHTS for Inhibitors of ATXN expression | HEK-293 ATXN2-luciferase reporter, luminescence, 24 h | Potency, µM (doses to about 57 µM), for inactives: top-dose activity change, negative = inhibition, most hits filed as inhibitors | 360,000 tested, 0.72% active | AID 1745845, 2022; also: potency is read from the fitted curve at half-maximal effect; % is scaled to controls: 0 for no effect and ±100 for the full control effect; nearly all actives have a fitted effect of over 55% in size
#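 ATXN2-luciferase reporter cells (luciferase flanked by upstream and downstream ATXN2 gene portions) were treated 24 h at 37 °C with compounds at up to 57 uM. SteadyGlo luminescence gave expression; GF-AFC fluorescence gave viability.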
# TGFb SMAD3 inh – qHTS for Inhibitors of TGF-b. HepG2 CAGA-GFP TGF-b/SMAD3 reporter, GFP fluorescence, 18 h; TGF-beta stimulated, 500 pg/mL final. Potency, µM (series often up to 46.1 µM), without a hit: top-dose activity, negative = inhibition, usual class: inhibitors. 410,000 tested, 1.2% active. AID 588855, 2011; also: potency is read from the fitted curve at half-maximal effect; % is scaled to controls: 0 for no effect and ±100 for the full control effect; nearly all actives have a fitted effect of over 65% in size
#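 Per well, imaged GFP fluorescence of HEPG2 CAGA-GFP cells gives the signal; cells get compound, then TGF-beta (500 pg/mL final), 18 h at 37 degrees C; %Activity versus -TGF-beta and +DMSO controls.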
# SK-N-SH 3D tox – qHTS of pediatric cancer cell lines to identify multiple opportunities for drug repurposing: Orthogonal 3D viability screen for SK-N-SH cells; shares compounds with ATXN2 expr inh; SK-N-SH 3D spheroid viability, PI/Hoechst imaging, 72 h; Potency, µM (titrated, usually from 30.7 µM), usual class: inhibitors; 65 tested, 70% active
# SJGBM2 3D viab – qHTS of pediatric cancer cell lines to identify multiple opportunities for drug repurposing: Orthogonal 3D viability screen for SJ-GBM2 cells; shares compounds with ATXN2 expr inh; SJ-GBM2 3D spheroid viability, PI/Hoechst imaging, 72 h; Potency, µM (titrated, usually from 30.7 µM), most hits filed as inhibitors; 65 tested, 80% active; AID 1347136, 2019
# Daoy 3D tox – qHTS of pediatric cancer cell lines to identify multiple opportunities for drug repurposing: Orthogonal 3D viability screen for Daoy cells; shares compounds with ATXN2 expr inh; Daoy 3D spheroid viability, PI/Hoechst imaging, 72 h; Potency, µM (highest dose often 30.7 µM), actives largely listed as inhibitors; 65 tested, 50% active; AID 1347137, 2019
# TC32 3D casp – qHTS of pediatric cancer cell lines to identify multiple opportunities for drug repurposing: Orthogonal 3D caspase screen for TC32 cells. shares compounds with ATXN2 expr inh. Potency, µM (highest dose often 30.7 µM), hits mostly inhibitors. 65 tested, 30% active. TC32 3D spheroids, caspase-3/7 fluorescence imaging, 24 h
# TC32 spheroid – qHTS of pediatric cancer cell lines to identify multiple opportunities for drug repurposing: Orthogonal 3D viability screen for TC32 cells; shares compounds with ATXN2 expr inh; 65 tested, 60% active; Potency, µM (highest dose often 30.7 µM), actives largely listed as inhibitors; TC32 3D spheroid viability, PI/Hoechst imaging, 72 h; AID 1347139, 2019
# MG63 spheroid – qHTS of pediatric cancer cell lines to identify multiple opportunities for drug repurposing: Orthogonal 3D viability screen for MG 63 (6-TG R) cells; shares compounds with ATXN2 expr inh; MG-63 (6-TG R) 3D spheroid viability, PI/Hoechst imaging, 72 h; Potency, µM (doses to about 30.7 µM), usual class: inhibitors; 65 tested, 50% active; AID 1347140, 2019
# RD 3D tox – qHTS of pediatric cancer cell lines to identify multiple opportunities for drug repurposing: Orthogonal 3D viability screen for RD cells | shares compounds with ATXN2 expr inh | RD rhabdomyosarcoma 3D spheroid viability, PI/Hoechst imaging, 72 h | 65 tested, 50% active | Potency, µM (series often up to 30.7 µM), most hits filed as inhibitors
# * marks the source's active call; other numbers are inactive results; i = inactive; ? = inconclusive; · = no result shown; [ ] = remark or other dose. Calls follow the shape of the dose curve; as a rule, active = well fitted curve in the direction sought with a large enough effect; inconclusive = small, poorly fitted or top-dose-only effect, or another doubt; inactive = no such curve, though single readings can be large; an effect the other way counts as inactive or inconclusive.
SMILES,HepG2 viability,GLP-1R inv ag,GLP-1R agonist,S2 tox,ATXN2 expr inh,TGFb SMAD3 inh,others
C[C@]12CC[C@@H]3c4ccc(OC(=O)N(CCCl)CCCl)cc4CC[C@H]3[C@@H]1CC[C@@H]2OP(=O)(O)O,·,·,1%,?,13%,·,
COC(=O)C1=CCCN(C)C1,6%,9%,11%,i,41%,7%,SK-N-SH 3D tox=13µM*;SJGBM2 3D viab=?;Daoy 3D tox=i;TC32 3D casp=?;TC32 spheroid=4.1µM*;MG63 spheroid=i;RD 3D tox=i
COC(=O)C1=C(c2cc3ccccc3s2)C[C@@H]2CC[C@H]1N2C(=O)NCC1CC1,-25%,?,11%,?,-12%,?,
CCOC(=O)[C@]12Cc3cc(C)ccc3[C@H]1N(C)C(=O)c1ccccc12,·,-5%,-4%,?,1%,·,
CCCNS(=O)(=O)c1ccc(OCC(=O)N2CCN(Cc3ccccc3)CC2)cc1,-7%,0%,1%,i,-8%,0%,
Cc1ccc(-n2nc3c(N4CCC(C(=O)NCc5ccccc5Cl)CC4)nnc(C)c3c2C)cc1,-18%,-13%,·,i,?,?,
O=C(N[C@H]1N=C(c2ccccc2F)c2cccc3c2N(CC3)C1=O)c1cc2ccccc2[nH]1,·,·,3%,?,46%,·,
COc1cc(OC)c(NS(=O)(=O)c2cc(-c3cnc(C4CC4)o3)ccc2C)cc1Cl,-30%,?,·,?,-2%,?,
CCS(=O)(=O)C(C)(C)S(=O)(=O)CC,·,·,0%,i,6%,·,
CC(=O)O[C@@H]1CC[C@]2(C)C3CC[C@@]4(C)C(C[C@@H](O)[C@@H]4O)C3[C@@H](OC(C)=O)C[C@H]2C1 (some centres not stated),0%,6%,9%,i,12%,-3%,
COC(=O)C1=C(c2ccccc2OCc2ccccc2)C[C@@H]2CC[C@H]1N2C(=O)NC1CCN(Cc2ccccc2)CC1,-10%,?,-3%,?,?,?,
COc1ccccc1N=c1scc(-c2ccc(S(=O)(=O)N3CCCC3)cc2)n1C,-23%,-25%,·,·,·,?,
O=c1[nH]c2ccc(Cl)cc2c(N[C@@H]2CN3CCC2CC3)c1-c1nc2ccccc2[nH]1,·,·,·,·,0.068µM*,·,SK-N-SH 3D tox=0.13µM*;SJGBM2 3D viab=0.091µM*;Daoy 3D tox=0.72µM*;TC32 3D casp=18µM*;TC32 spheroid=13µM*;MG63 spheroid=6.4µM*;RD 3D tox=?
Cc1c(Cl)cccc1NC(=O)NCCOCCn1c(=O)oc2ccccc21,-26%,-22%,·,i,-21%,?,
CC(=O)c1ccc(Oc2nc(C)nc3c2oc2ccccc23)cc1,-24%,7%,·,i,-14%,?,
Cc1nc2ccccn2c1C(=O)N=Nc1c(O)n(CCC(C)C)c2ccccc12,-4%,22%,4%,i,-8%,1%,

# Source: PubChem BioAssay
